Laboratory results from PubChem BioAssay (NCI).
About 83,000 compounds went through this panel and 20% of them were active in at least one assay; those are over-represented in the sample as a whole.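 Method: cells in 96-well plates; compound added at one concentration; 48 h incubation; percent growth measured; values under 10 scored active.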 A number with no mark means an inactive call. Active and inactive are the calls of the source.

The compounds below were run on OVCAR-5 ovarian (assay: NCI-60 one-dose screen, 48 h (100 = growth as untreated, 0 = no growth, -100 = all killed)). Details: 10 µM unless noted.
Description: Growth inhibition of the OVCAR-5 human tumor cell line is measured as a screen for anti-cancer activity. Cells are grown in 96 well plates and exposed to the test compound for 48 hours. Compounds are tested at a single concentration, which is 10^-5 M for most compounds. The reported endpoint is percent growth (GI% or GIPRCNT), where numbers from 0 - 100% represent growth inhibition, and numbers from -100% - 0 represent cell death. For example, a value of 40 represents 60% growth inhibition. A value of 0 means no net growth occurred over the course of the experiment. A value of -40 indicates 40% of cells at the beginning of the experiment died by the end of the experiment. A value of -100 means all cells are dead at the end of the experiment.
NCI-60 Human Tumor Cell Lines Screen was performed using the standard one-dose NCI protocol, which is described in more detail at https://dtp.cancer.gov/discovery_development/nci-60/default.htm.
Compounds with GIPRCNT values below 10 were considered active. Activity score was based on GIPRCNT using the following formula: […]
Score is 0 for GIPRCNT values of 100 or above, 50 for GIPRCNT values of 0, and 100 for GIPRCNT values of -100.

**Q.** For `O=C(Nc1ccccc1Cl)c1cnc2ccc(C3CCNCC3)cn12`, which growth is on record?
**A.** 30.8%

**Q.** For `COc1cc(/C=C/C(=O)c2ccc(F)cc2)ccc1OCCCCCOc1cc2c(cc1OC)C(=O)N1CCCC1C=N2` (stereo not given), which growth is on record?
**A.** -5.07% (active)

**Q.** `Nc1nc(SCc2ccccc2Cl)c(-c2ccccc2)c(SCc2ccccc2Cl)n1` was tested. Which growth did it give?
**A.** 84.9%

**Q.** How did the growth turn out when `CCCn1cnc2c1c(=O)n(CCCCC(C)=O)c(=O)n2C` was run?
**A.** 110%

**Q.** With `c1cncc(CNc2ccccc2-c2nnc(Nc3ccc4c(c3)OCO4)o2)c1` as the compound, how does the growth read?
**A.** 25.2%

**Q.** How did the growth turn out when `CN(C)c1nc(N)nc(Cn2c(-c3nonc3N)nc3ccccc32)n1` was run?
**A.** 90.6%

**Q.** With `CCOC(=O)c1cc(-c2cccnc2)nc2c(Cl)cc(Cl)cc12` as the compound, how does the growth read?
**A.** 92%

**Q.** `COc1cc2c(-c3nc4cc(Cl)c(F)cc4s3)cc(=O)oc2c(C)c1OC` was tested. Which growth did it give?
**A.** -65.5% (active)

**Q.** With `COc1ccc2nc3cc(Cl)ccc3c(Nc3cc(C(C)C)c(O)cc3C)c2c1` as the compound, how does the growth read?
**A.** 68.7%

**Q.** `C=C1c2c(C)nn(-c3ccc(C#CCOC4OC(CO)C(O)C(O)C4O)cc3)c2N(C)C23C[C@H]1C1(C)c4c(C)nn(-c5ccc(C#CCOC6OC(CO)C(O)C(O)C6O)cc5)c4N(C)C(C)(C[C@H]12)C3` (stereo not given in full) was tested. Which growth did it give?
**A.** 51%

**Q.** How did the growth turn out when `O=C(C=C=Nc1ccccc1)C(=O)N=C=Cc1ccccc1` was run?
**A.** 75.5%

**Q.** `N#Cc1cccc(/C=C(/C(=O)c2ccccc2)c2ccccc2)c1` was tested. Which growth did it give?
**A.** 80.4%

**Q.** For `CC/C=C\C=C/C(=O)N/C=C/CC1Cc2cccc(O)c2C(=O)O1` (stereo not given), which growth is on record?
**A.** 91%

**Q.** With `O=C(/C=C/c1cccnc1)NCCCCC1CCCN(C(=O)c2ccccc2)C1` (stereo not given) as the compound, how does the growth read?
**A.** 96.1%

**Q.** For `CCOc1cc(-c2ccc[nH]2)[nH]c1/C=C1\N=C(C)C(C(=O)OC)=C1C`, which growth is on record?
**A.** -67.6% (active)

**Q.** With `COc1ccc2c(c1)C(=O)/C(=C/c1ccc([N+](=O)[O-])s1)O2` as the compound, how does the growth read?
**A.** 32.9%

**Q.** How did the growth turn out when `O=C(c1ccccc1)c1ccco1` was run?
**A.** 114%

**Q.** How did the growth turn out when `Cc1ccc(C(C)C)cc1NC(=O)Nc1ccc([N+](=O)[O-])cc1` was run?
**A.** 26.8%

**Q.** How did the growth turn out when `COc1ccc(-c2cc(C(=O)Nc3nc4cc(C)c(C)cc4s3)nc3cc(-c4ccccc4)nn23)cc1OC` was run?
**A.** 111%

**Q.** Which growth does the source give for `CCCCCCC/C(=N\N=C(N)N)c1ccc(O)cc1` here?
**A.** 58.3%

**Q.** For `Nc1ncc(-c2cnn(C3CCNCC3)c2)cc1-c1nc2cc(Cl)ccc2o1`, which growth is on record?
**A.** -81.2% (active)

**Q.** For `CCCOc1ccc2c(c1)CC[C@@H]1[C@@H]2CC[C@@]2(C)[C@H]1CC[C@]2(C)O`, which growth is on record?
**A.** 76.7%

**Q.** For `CNc1ccc(CSc2ccc(Cl)cc2)cc1`, which growth is on record?
**A.** 90.2%

**Q.** For `COc1cc(/C=C2\CCC/C(=C\c3ccc(OCC4CO4)c(OC)c3)C2=O)ccc1OCC1CO1` (stereo not given), which growth is on record?
**A.** 86%

**Q.** `COC(=O)c1ccc2c(c1)nc(-c1ccc(O)c(OC)c1)n2-c1cc(C(C)(C)C)[nH]n1` was tested. Which growth did it give?
**A.** 117%

**Q.** Which growth does the source give for `CN(CC(=O)N(Cc1ccc(C2CCCCC2)cc1)c1ccc(C(=O)O)cc1)S(=O)(=O)c1c(F)c(F)c(F)c(F)c1F` here?
**A.** 116%

**Q.** For `Cc1c(NCc2nnc3n(Cc4ccccc4)c(=O)c4c5c(sc4n23)CCCC5)c(=O)n(-c2ccccc2)n1C`, which growth is on record?
**A.** 107%

**Q.** For `O=C1/C(=C/c2ccc3cccc(Cl)c3n2)SC(=S)N1CCc1ccc(O)cc1`, which growth is on record?
**A.** 106%

**Q.** `CCc1[nH]nc(-c2ccc(OC)cc2)c1-c1ccccc1OCCN(CC)CC` was tested. Which growth did it give?
**A.** 92.6%

**Q.** `O=C(/C=C/c1cc2ccccc2[nH]c1=O)c1ccc(O)cc1` was tested. Which growth did it give?
**A.** 78.6%

**Q.** With `COc1cc(OC)c2cc(C(=O)O)c(=O)oc2c1` as the compound, how does the growth read?
**A.** 106%

**Q.** `Cc1nc2c(O)cccc2cc1CO` was tested. Which growth did it give?
**A.** 92.7%

**Q.** `O=C1NCN(c2ccccc2)C12CCN(CCCC(c1ccc(F)cc1)c1ccc(F)cc1)CC2` was tested. Which growth did it give?
**A.** 83.2%

**Q.** How did the growth turn out when `O=C(/C=C/c1cc2ccccc2[nH]c1=O)c1ccc(Cl)cc1` was run?
**A.** 55.9%

**Q.** Which growth does the source give for `O=C1NCC(Nc2ccc(Br)cc2Cl)C(=O)N1` (stereo not given) here?
**A.** 100%

**Q.** For `CCOC(=O)C1=NN(c2ccc(Cl)cc2)C2C3N(c4ccc(Cl)cc4)N=C(C(=O)OCC)N3c3ccccc3N12` (stereo not given), which growth is on record?
**A.** 101%

**Q.** Which growth does the source give for `NC(=O)NN=C(C1CC1)C1CC1` here?
**A.** 101%

**Q.** With `CCCCCCCCCCCCCCCCN=C(CC(=O)O)C(=O)O` as the compound, how does the growth read?
**A.** 116%

**Q.** For `O=C(c1nn(-c2ccc(Cl)cc2)cc1O)n1nc(C(F)(F)F)cc1-c1ccccc1`, which growth is on record?
**A.** 58.7%

**Q.** How did the growth turn out when `c1cnc2ccc3ncccc3c2c1` was run?
**A.** 164%
